Each structure is given as a SMILES string.

This assay can be described thus: qHTS profiling of the MIPE4 collection as inhibitors of Plasmodium falciparum (HB3) proliferation (AID 743347).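 Also: plate controls were DMSO vehicle wells for no effect and artemisinin wells for full effect.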 Particulars: P. falciparum HB3 in erythrocytes, SYBR Green DNA, 72 h; at 28.5 µM (top of the series) unless noted. An excerpt: Plasmodium falciparum is a virulent malarial parasite that kills 1-2 million people worldwide each year. Transmitted by mosquitoes, the sporozoite form of the parasite enters the blood stream to infect hepatocytes, where they become merozoites that infect red blood cells (erythrocytes). Within erythrocytes, merozoites begin a […] cycle of growth and division, after which the parasite is released to infect new red blood cells. Gametocytes, which form within erythrocytes as well, circulate in the bloodstream and are ingested by the mosquito, thereby completing the life cycle. To profile malarial isolates for differential chemical responses and to identify inhibitors of malarial growth, an assay that measures P. falciparum growth and replication within erythrocytes was employed. This assay uses a DNA binding fluorescent dye (SYBR Green) to detect parasite DNA following cell lysis. Because mature erythrocytes lack DNA, only Plasmodium-derived DNA is detected.
The SYBR Green viability assay was adapted from a method described previously (Plouffe et al., 2008). For screening 3 ul culture medium was dispensed into 1536 well black clear bottom plates (Aurora Biotechnologies) using a Multidrop Combi (Thermo Fisher Scientific Inc.), 23 nL compounds in DMSO were added by a pin tool (Kalypsys), and 5 ul of erythrocytes infected with P. falciparum (0.3% parasitemia, 2.5% hematocrit final concentration) were added. The plates were incubated at 37 C in a humidified incubator in 5% CO2 for 72 h, and 2 ul lysis buffer (20 mM Tris HCl, 10 mM EDTA, 0.16% saponin, 1.6% triton X, 10X SYBR Green I supplied as 10,000X […] by Invitrogen) was added to each well. The plates were mixed for 25 sec with gentle shaking and incubated overnight at room temperature in the dark. The following morning, fluorescence intensity at 485(14) nm excitation and 535(25) nm emission wavelengths was measured on an EnVision (Perkin Elmer) plate reader. Plate reads were normalized relative to the control inhibitor (0.29 uM artemisinin) and vehicle (DMSO) wells present on each plate and then corrected by an algorithm using vehicle-only control plates at the beginning and end of the compound plate stack.
A general note: qHTS replaces the single test concentration by a dilution series.
Regarding `COc1cc([C@@H]2c3cc4c(cc3[C@H](O)[C@H]3COC(=O)[C@@H]23)OCO4)cc(OC)c1OC`, the growth, % of control amounted to 44.9%.
The result for `CCOC1OC(=O)C[C@H]1NC(=O)[C@@H]1CCCN1C(=O)[C@@H](NC(=O)c1ccc(N)c(Cl)c1)C(C)(C)C` (stereo not given in full) reads 216%.
The result for `CCCCCCCCCCCCCCCC(=O)O[C@H]1[C@@H](O)[C@@H](O)[C@@H]([C@H](NC(=O)[C@@H]2C[C@@H](CCC)CN2C)[C@H](C)Cl)O[C@@H]1SC` reads 81.5%; that for `CCN1C[C@H](C)n2c(c(O)c3c(=O)n(Cc4ccc(F)c(Cl)c4)nc(C(=O)NC)c32)C1=O`, 48.6%; that for `C[C@H](CCC(=O)O)[C@H]1CC[C@H]2[C@@H]3[C@H](O)C[C@@H]4C[C@H](O)CC[C@]4(C)[C@@H]3CC[C@]12C`, 81.3%.
Then `Cc1cn([C@@H]2C[C@@H](O)[C@H](CO)O2)c(=O)[nH]c1=O`, with 59.6%.
Compound `CN1C(=O)C[C@H](C(=O)N[C@@H](Cc2cnc[nH]2)C(=O)N2CCC[C@@H]2C(N)=O)NC1=O` yielded a growth, % of control of 48.7%.
Then `CC(N[C@H]1CCCC[C@H]1NC(=O)c1ccc(Cl)cc1)c1cccc2ccccc12` (stereo not given in full), with 39.9%; and `C[C@H](CCC(=O)O)[C@H]1CC[C@H]2[C@H]3[C@@H](CC[C@]12C)[C@@]1(C)CC[C@@H](O)C[C@H]1C[C@@H]3O`, with 23.1%; and `C[N+](C)([O-])CCNc1ccc(NCC[N+](C)(C)[O-])c2c1C(=O)c1c(O)ccc(O)c1C2=O`, with 60.6%.
Then `c1coc(CNc2ncnc3nc[nH]c23)c1`, with 65.3%; and `CN1c2cc(O)c(N=NC(N)=O)cc2CC1S(=O)(=O)O` (stereo not given), with 54.6%; and `Nc1nc(OCc2ccccc2)c2[nH]cnc2n1`, with 44%.
Then `COC(=O)C[C@](O)(CCCC(C)(C)O)C(=O)O[C@@H]1C(OC)=C[C@]23CCCN2CCc2cc4c(cc2[C@H]13)OCO4`, with 76.2%; and `NC(=O)c1ncn([C@@H]2O[C@H](CO)[C@@H](O)[C@@H]2O)n1`, with 53.5%.
`C=C1C[C@@]2(O)O[C@@]3(C[C@H]2C(C)C)[C@H](C)CC[C@H]13` registered a growth, % of control of 68.4%.
Regarding `O=C(C[C@@H]1NCCC[C@@H]1O)Cn1cnc2ccccc2c1=O`, the growth, % of control came to 5.66%.
The result for `CC(=O)[C@H]1CC[C@H]2[C@@H]3CCC4=CC(=O)CC[C@]4(C)[C@H]3CC[C@]12C` reads 31%; that for `CC=CCC=CCCC(=O)[C@H]1O[C@@H]1C(N)=O`, 71.3%; that for `O=C1CC[C@@]2(O)[C@H]3Cc4ccc(O)c5c4C2(CCN3CC2CC2)[C@H]1O5`, 94.1%.
Take `CN[C@H](CC(C)C)C(=O)N[C@H]1C(=O)N[C@@H](CC(N)=O)C(=O)N[C@@H]2C(=O)N[C@H]3C(=O)N[C@H](C(=O)N[C@H](C(=O)O)c4cc(O)cc(O)c4-c4cc3ccc4O)[C@H](O)c3ccc(c(Cl)c3)Oc3cc2cc(c3O[C@@H]2O[C@H](CO)[C@@H](O)[C@H](O)[C@@H]2O[C@H]2C[C@](C)(N)[C@H](O)[C@H](C)O2)Oc2ccc(cc2Cl)[C@H]1O`: the growth, % of control was 704%.
As for `CC(C)OC(=O)[C@H](C)N[P@](=O)(OC[C@H]1O[C@@H](n2ccc(=O)[nH]c2=O)[C@](C)(F)[C@H]1O)Oc1ccccc1`, the growth, % of control amounted to 76.4%.
Then `COc1cc(CNC(=O)CCCCC=CC(C)C)ccc1O`, with 105%.
The result for `CC(=O)O[C@H]1C[C@@H]2CC[C@H]3[C@H]4C[C@H]([N+]5(C)CCCCC5)[C@@H](OC(C)=O)[C@@]4(C)CC[C@@H]3[C@@]2(C)C[C@H]1[N+]1(C)CCCCC1` reads 72.7%.
Then `O=C(O)c1ccccc1C(=O)Nc1ccc(-c2ccccc2)cc1`, with 87.2%; and `C=C(C)[C@@H]1CC[C@]2(C(=O)O)CC[C@]3(C)[C@H](CC[C@@H]4[C@@]5(C)CC[C@H](O)C(C)(C)[C@@H]5CC[C@]43C)[C@@H]12`, with 208%; and `CC(=O)N(O)CCCP(=O)(O)O`, with 13%.
In turn, `CN1C2CCC1CC(OC(=O)C(CO)c1ccccc1)C2` (stereo not given) displayed a growth, % of control of 108%.
Then `CC[C@H](C=C[C@@H](C)[C@H]1CC[C@H]2[C@@H]3CC=C4C[C@@H](O)CC[C@]4(C)[C@@H]3CC[C@]12C)C(C)C`, with 89% [at 9.64 µM]; and `O=C(O)C(=O)Nc1cccc(C2=NN=N[N]2)c1`, with 97.2%; and `O=C1c2cccc(O)c2C(=O)c2c(O)cc(CO)cc21`, with 568%.
The result for `CC(=O)N[C@H]1[C@@H]([C@H](O)[C@H](O)CO)OC(C(=O)O)=C[C@@H]1N=C(N)N` reads 100%.
Then `C[C@@H](c1ncncc1F)[C@](O)(Cn1cncn1)c1ccc(F)cc1F`, with 94.6%.
`O=c1[nH]c(=O)n([C@H]2C[C@@H](O)[C@@H](CO)O2)cc1C=CBr` showed a growth, % of control of 652%.
The result for `CC1(C)CC(O)CC(C)(C)N1[O]` reads 60.2%; that for `CCCNC(=O)Nc1ccc(Oc2ncnc3cc(OC)c(OC)cc23)cc1Cl`, 34.8%; that for `NC1=N[C@H]2[C@H](CS[C@H]2CCCCC(=O)O)N1`, 44.4% [at 9.64 µM].
Compound `CON=C(C(=O)N[C@@H]1C(=O)N2C(C(=O)O)=C(Cn3ccc(=N)n3CCO)CS[C@H]12)c1csc(N)n1` returned a growth, % of control of 99.1%.
Then `CC=C1C2C=C(C)CC1(N)c1ccc(=O)[nH]c1C2` (stereo not given), with 103%.
Take `Cc1ncc(C[n+]2csc(CCO)c2C)c(=O)[nH]1`: the growth, % of control came to 73.2%.

The record behind these values is PubChem BioAssay (NCATS).
